Source: PubChem BioAssay (NCATS)
Records with an inconclusive call do not appear. Active and inactive are the calls of the source. Calls follow the shape of the dose curve; as a rule, active = well fitted curve in the direction sought with a large enough effect; inconclusive = small, poorly fitted or top-dose-only effect, or another doubt; inactive = no such curve, though single readings can be large; an effect the other way counts as inactive or inconclusive.

Tests used:
[1] = qHTS of pediatric cancer cell lines to identify multiple opportunities for drug repurposing: Primary screen for NB1643 cells (AID 1347099); also: nearly all actives have a fitted effect of over 50% in size; also: potency is read from the fitted curve at half-maximal effect
Procedure, shortened: (§1)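 Quantitative HTS format: each compound titrated (MIPE 11 points from 0.78 nM, NPC 8 points from 0.59 nM) onto cells plated 5 hours earlier. After 48 h at 37 degrees C, CellTiter-Glo luminescence was recorded.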

[2] = qHTS of pediatric cancer cell lines to identify multiple opportunities for drug repurposing: Primary screen for BT-12 cells (AID 1347101); also: nearly all actives have a fitted effect of over 25% in size; also: potency is read from the fitted curve at half-maximal effect
Procedure, shortened: (§2)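 Cells (500-1,000/well) rested 5 h, then received compounds for 48 h; metabolically active cells were measured by CellTiter-Glo luminescence. Final concentrations spanned up to 46 µM (MIPE, 11-point) or 0.59 nM-46 µM (NPC, 8-point) in primary screens, 11-point in follow-ups.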

[3] = qHTS of pediatric cancer cell lines to identify multiple opportunities for drug repurposing: Primary screen for Rh30 cells (AID 1347107); also: series mostly up to about 46 µM; nearly all actives have a fitted effect of over 75% in size
Procedure, shortened: as §2

[4] = qHTS of pediatric cancer cell lines to identify multiple opportunities for drug repurposing: Primary screen for Rh41 cells (AID 1347108);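 also: series mostly up to about 46 µM; luminescence drop marks cytotoxic hits; nearly all actives have a fitted effect of over 70% in size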
Procedure, shortened: as §1

[5] = qHTS of pediatric cancer cell lines to identify multiple opportunities for drug repurposing: Primary screen for Rh18 cells (AID 1347102); also: nearly all actives have a fitted effect of over 65% in size; also: potency is read from the fitted curve at half-maximal effect
Procedure, shortened: as §2

[6] = qHTS of pediatric cancer cell lines to identify multiple opportunities for drug repurposing: Primary screen for control Hh wild type fibroblast cells (AID 1347106);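 also: series mostly up to about 46 µM; a drop in luminescence marks cytotoxicity and a rise apparent proliferation; nearly all actives have a fitted effect of over 55% in size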
Procedure, shortened: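 Viability after 48 h compound treatment at 37C, 500-1,000 cells/well, read as ATP luminescence with CellTiter-Glo. Primary screens used 11-point (MIPE, 0.78 nM-46 µM) or 8-point (NPC, 0.59 nM-46 µM) final concentrations; follow-up screens used 11-point dilutions.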

[7] = qHTS of pediatric cancer cell lines to identify multiple opportunities for drug repurposing: Confirmatory screen for NB1643 cells (AID 1347109); also: potency is read from the fitted curve at half-maximal effect; nearly all actives have a fitted effect of over 45% in size
Procedure, shortened: as §2

[8] = qHTS of pediatric cancer cell lines to identify multiple opportunities for drug repurposing: Confirmatory screen for A673 cells (AID 1347110);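 also: potency is read from the fitted curve at half-maximal effect; cells exposed to compound for 48 h before the viability read; nearly all actives have a fitted effect of over 65% in size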
Procedure, shortened: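 A673 cells seeded at 500-1,000 cells/well, rested 5 h, then dosed; primary MIPE 11-point (0.78 nM to 46 µM), NPC (0.59 nM to 46 µM); confirmatory 11-point. CellTiter-Glo luminescence after 48 h.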

[9] = qHTS of pediatric cancer cell lines to identify multiple opportunities for drug repurposing: Confirmatory screen for SK-N-MC cells (AID 1347111);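 also: potency is read from the fitted curve at half-maximal effect; cells exposed to compound for 48 h before the readout; nearly all actives have a fitted effect of over 70% in size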
Procedure, shortened: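 Seed 500-1,000 cells/well; rest 5 h at 37 degrees C. Pin-transfer compounds, 11-point titration. Incubate 48 h. Add CellTiter-Glo, 15 min RT, read luminescence.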

[10] = qHTS of pediatric cancer cell lines to identify multiple opportunities for drug repurposing: Confirmatory screen for LAN-5 cells (AID 1347113); also: nearly all actives have a fitted effect of over 65% in size; also: potency is read from the fitted curve at half-maximal effect
Procedure, shortened: as §2

[11] = qHTS of pediatric cancer cell lines to identify multiple opportunities for drug repurposing: Confirmatory screen for NB-EBc1 cells (AID 1347115);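 also: potency is read from the fitted curve at half-maximal effect; cells exposed to compound for 48 h before the viability read; nearly all actives have a fitted effect of over 45% in size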
Procedure, shortened: as §2

[12] = qHTS of pediatric cancer cell lines to identify multiple opportunities for drug repurposing: Confirmatory screen for BT-37 cells (AID 1347117); also: potency is read from the fitted curve at half-maximal effect; nearly all actives have a fitted effect of over 55% in size
Procedure, shortened: as §2

[13] = qHTS of pediatric cancer cell lines to identify multiple opportunities for drug repurposing: Primary screen for RD cells (AID 1347104); also: nearly all actives have a fitted effect of over 55% in size; also: potency is read from the fitted curve at half-maximal effect
Procedure, shortened: as §1

[14] = qHTS of pediatric cancer cell lines to identify multiple opportunities for drug repurposing: Primary screen for MG 63 (6-TG R) cells (AID 1347105); also: nearly all actives have a fitted effect of over 50% in size; also: potency is read from the fitted curve at half-maximal effect
Procedure, shortened: as §1

[15] = qHTS of pediatric cancer cell lines to identify multiple opportunities for drug repurposing: Primary screen for LAN-5 cells (AID 1347100); also: potency is read from the fitted curve at half-maximal effect
Procedure, shortened: as §2

[16] = qHTS of pediatric cancer cell lines to identify multiple opportunities for drug repurposing: Primary screen for OHS-50 cells (AID 1347103); also: nearly all actives have a fitted effect of over 40% in size; also: potency is read from the fitted curve at half-maximal effect
Procedure, shortened: as §2

[17] = qHTS of pediatric cancer cell lines to identify multiple opportunities for drug repurposing: Confirmatory screen for BT-12 cells (AID 1347112); also: potency is read from the fitted curve at half-maximal effect; nearly all actives have a fitted effect of over 55% in size
Procedure, shortened: as §2

[18] = qHTS of pediatric cancer cell lines to identify multiple opportunities for drug repurposing: Confirmatory screen for SJ-GBM2 cells (AID 1347116); also: potency is read from the fitted curve at half-maximal effect; nearly all actives have a fitted effect of over 60% in size
Procedure, shortened: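 Viability measured as metabolically active cells via CellTiter-Glo luminescence following 48 hours of compound exposure, 11-point dilutions in confirmatory testing. 500-1,000 cells/well plated 5 hours before dosing; controls were DMSO and 2.3 µM bortezomib.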

Measured: Potency

CCCN(CCC)C(=O)C(CCC(=O)OCCCN1CCN(CCOC(=O)Cc2c(C)n(C(=O)c3ccc(Cl)cc3)c3ccc(OC)cc23)CC1)NC(=O)c1ccccc1 (configuration not stated)
inactive: [1] | [2] | [3] | [4]

COc1ccc([C@@H]2Sc3ccccc3NC(=O)[C@@H]2O)cc1
inactive: [1] | [5] | [6] | [3] | [4]

N#C/C(=C1/SC[C@@H](c2ccc(Cl)cc2Cl)S1)n1ccnc1
inactive: [5] | [6] | [3]

COc1c(C)c2c(c(O)c1C/C=C(\C)CCC(=O)OCCN1CCOCC1)C(=O)OC2
active: [7] 1310 nM | [8] 3690 nM | [9] 1650 nM | [10] 1650 nM | [11] 827 nM | [12] 1310 nM
inactive: [6] | [3] | [4]

CCCC(=O)c1cc(O)c(O)cc1O
inactive: [1] | [2] | [13] | [14] | [3] | [4]

CCCCCCCCCCCCCCCC[N+](C)(C)Cc1ccccc1
active: [15] 21100 nM | [2] 11000 nM | [5] 11900 nM | [14] 26600 nM

CC1CCCCN1CCCOC(=O)c1ccc(OC2CCCCC2)cc1 (configuration not stated)
inactive: [15] | [5] | [13] | [14] | [6] | [3]

OCc1c[nH]c2ccccc12
inactive: [5] | [16] | [14] | [6] | [3]

CCCCCCOC(=O)NC(=N)c1ccc(NCc2nc3cc(C(=O)N(CCC(=O)OCC)c4ccccn4)ccc3n2C)cc1
inactive: [1] | [5] | [14] | [3]

Oc1ccc(CCNCCCCCCNCCc2ccccc2)cc1O
inactive: [1] | [14] | [6] | [3]

O=C(O)Cc1ccc(OCCNC[C@H](O)c2ccccc2)cc1
inactive: [1] | [15] | [2] | [5] | [16] | [13] | [6] | [3]

COc1ccc(-n2nc(CCC(=O)N(C)O)cc2-c2ccc(Cl)cc2)cc1
active: [16] 19500 nM
inactive: [1] | [5]

CCCCC/C=C\C/C=C\CCCCCCCC(=O)NC(C)c1ccccc1 (configuration not stated)
inactive: [15] | [5] | [13] | [14] | [6] | [3]

CCC1=C[C@@H]2CN(C1)Cc1c([nH]c3ccccc13)[C@@](C(=O)OC)(c1cc3c(cc1OC)N(C)[C@H]1[C@@](O)(C(=O)OC)[C@H](OC(C)=O)[C@]4(CC)C=CCN5CC[C@]31[C@@H]54)C2
inactive: [3]
active: [1] 2660 nM | [15] 8.4 nM | [2] 34.7 nM | [16] 19.5 nM | [14] 21.1 nM | [7] 104 nM | [8] 11.7 nM | [9] 18.5 nM | [17] 52.2 nM | [10] 329 nM | [18] 52.2 nM | [12] 26.1 nM

CC(C)(c1ccc(O)cc1)c1ccc(O)cc1
inactive: [1] | [15] | [5] | [13] | [6] | [3]

Cc1ccc(CCn2c3c(c4cc(Cl)ccc42)CN(C)CC3)cn1
inactive: [1] | [15] | [5] | [14] | [6] | [3] | [4]

CCN(CC)CCOc1ccc(/C(=C(\Cl)c2ccccc2)c2ccccc2)cc1
inactive: [6] | [3]
active: [15] 18800 nM | [2] 15500 nM | [16] 24600 nM | [13] 23700 nM

CN(C)CCOC1=Cc2ccccc2Sc2ccc(Cl)cc21
inactive: [1] | [15] | [5] | [14] | [6] | [3] | [4]
active: [16] 24600 nM

CCOC(=O)C1=C(C)NC(C)=C(C(=O)OCC)C1c1ccccc1/C=C/C(=O)OC(C)(C)C
inactive: [6] | [3]
active: [16] 15500 nM | [14] 26600 nM

CN1CC[C@H](c2c(O)cc(O)c3c(=O)cc(-c4ccccc4Cl)oc23)[C@H](O)C1
active: [2] 276 nM | [16] 276 nM | [13] 596 nM
inactive: [6] | [3]

COc1cc(C(=O)OC(COCCC(C)C)CN2CCOCC2)cc(OC)c1OC (configuration not stated)
inactive: [1] | [15] | [2] | [5] | [16] | [13] | [14] | [6] | [3] | [4]

c1ccc2occc2c1
inactive: [1] | [15] | [2] | [5] | [16] | [13] | [14] | [6] | [3] | [4]

Nc1ccc2c(c1)CN1C(=O)c3ccccc3C1=N2
inactive: [6]

O=C(c1cc(O)c(O)c(O)c1)c1ccc(O)c(O)c1O
inactive: [5] | [13] | [14] | [6] | [3] | [4]
active: [16] 24600 nM

CC(C(O)c1ccccc1)N(C)CCOC(c1ccccc1)c1ccccc1 (configuration not stated)
inactive: [1] | [14] | [6] | [3] | [4]
active: [2] 21900 nM | [16] 27600 nM

Cc1nc(C2CCCCC2)c(-c2ccc(S(N)(=O)=O)c(F)c2)o1
inactive: [1] | [5] | [13] | [14] | [6] | [3] | [4]

O=C(NO)c1ccccc1
inactive: [15] | [2] | [16] | [14] | [6]

O=C(OCC(O)CO)c1ccccc1Nc1ccnc2c(C(F)(F)F)cccc12 (configuration not stated)
inactive: [5] | [13] | [14] | [6] | [3] | [4]

Cc1cccc(N(C)C(=S)Oc2ccc3c(c2)CCC3)c1
inactive: [1] | [15] | [5] | [13] | [14] | [6] | [3] | [4]

COC(=O)C1=C(C)NC(COC(N)=O)=C(C(=O)OC(C)C)C1c1cccc(Cl)c1Cl (configuration not stated)
inactive: [1] | [15] | [5] | [13] | [14] | [6] | [3] | [4]

CO[C@@]1(NC(=O)CSC[C@@H](N)C(=O)O)C(=O)N2C(C(=O)O)=C(CSc3nnnn3C)CS[C@@H]21
inactive: [1] | [15] | [2] | [13] | [14] | [6] | [3] | [4]

Cc1nc2n(c(=O)c1CCN1CCC(C(=O)c3ccc(F)cc3)CC1)CCS2
inactive: [1] | [15] | [5] | [13] | [14] | [6] | [3] | [4]

CC(C)(C)C1CCC(CC2=C(O)c3ccccc3C(=O)C2=O)CC1 (configuration not stated)
active: [2] 24600 nM | [16] 3890 nM
inactive: [5] | [6]

O=S(=O)(O)c1ccc2nc(-c3ccccc3)[nH]c2c1
inactive: [6]

CCOC(=O)[C@H](CCc1ccccc1)N[C@@H](C)C(=O)N(CC(=O)O)C1Cc2ccccc2C1
inactive: [1] | [15] | [2] | [13] | [6] | [3]

CC(CC1c2ccccc2CCc2ccccc21)CN(C)C (configuration not stated)
inactive: [1] | [15] | [5] | [14] | [6] | [3]

Cc1nc(N)nc(N)c1-c1ccc(Cl)c(Cl)c1
active: [2] 872 nM | [16] 2760 nM | [13] 1330 nM | [8] 1650 nM | [9] 147 nM
inactive: [1] | [6] | [3] | [4] | [10]

Nc1cc(C(F)(F)F)ccc1S
inactive: [15] | [14] | [3]

CN1CCCN(C(c2ccccc2)c2ccc(Cl)cc2)CC1 (configuration not stated)
active: [15] 15000 nM | [16] 30900 nM
inactive: [14] | [6] | [3] | [4]
